We go through 17 molecules from PubChem BioAssay (NCATS).

Inconclusive results are not listed. Active and inactive are the calls of the source. Unless noted, calls follow the shape of the dose curve; as a rule, active = well fitted curve in the direction sought with a large enough effect; inconclusive = small, poorly fitted or top-dose-only effect, or another doubt; inactive = no such curve, though single readings can be large; an effect the other way counts as inactive or inconclusive.

Assay [1] deals with Alpha-galactosidase A (Homo sapiens) (UniProt P06280). Kind of assay: Counterscreen for Glucocerebrosidase Inhibitors: qHTS Assay for Human alpha-Galactosidase at pH 4.5 (AID 992). Also: 0% is about no effect. The procedure, abridged:
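Each compound is preincubated briefly with 2 nM enzyme before substrate addition (80 uM); plates then sit 20 min at ambient temperature, are quenched with 1M NaOH/1M glycine, and read fluorometrically.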
In general terms: A counterscreen serves to expose hits that act by an unwanted route or on another target.

The target in assay [2] is Alpha-galactosidase (Coffea arabica) (UniProt Q42656). Kind of assay: Counterscreen for Glucocerebrosidase Inhibitors: qHTS Assay for Coffee Bean alpha-Galactosidase at pH 5.9 (AID 998).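 Also: plate controls were uninhibited enzyme for no effect and no-enzyme basal signal for full effect.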 The procedure, abridged: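 Enzyme 2 nM + cpd (0.7 nM–77 uM titration) + 4-MU-alpha-Gal 80 uM, pH 5.9 citrate/Tween-20, RT 20 min, NaOH/glycine stop pH 10, fluor 365/440. Normalized to no-enzyme and full-activity controls; Hill-fit AC50.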
Chain of Alpha-galactosidase (Coffea arabica) (Q42656 whole entry, looked up): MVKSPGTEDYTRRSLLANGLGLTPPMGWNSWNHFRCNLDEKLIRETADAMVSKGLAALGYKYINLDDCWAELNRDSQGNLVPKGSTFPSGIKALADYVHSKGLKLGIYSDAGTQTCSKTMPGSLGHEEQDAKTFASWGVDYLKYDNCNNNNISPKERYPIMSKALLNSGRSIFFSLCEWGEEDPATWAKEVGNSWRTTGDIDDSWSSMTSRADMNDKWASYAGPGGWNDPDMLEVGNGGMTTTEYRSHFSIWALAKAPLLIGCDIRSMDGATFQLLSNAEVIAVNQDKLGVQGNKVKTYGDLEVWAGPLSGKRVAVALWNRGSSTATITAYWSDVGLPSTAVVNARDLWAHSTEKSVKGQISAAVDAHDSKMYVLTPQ

Assay [3] in a line: Validation of Assay for Modulators of Lamin A Splicing (AID 1459; active = well fitted curve in the direction sought with a large enough effect in the signal ratio; the % refers to the signal ratio;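 also: cells exposed to compound for two days before reading; 0% is about no effect; ratio rise marks activators and ratio drop marks inhibitors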). The procedure, abridged: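 S3 HeLa cells stably expressing a lamin A-EGFP splicing minigene and DsRed2 were seeded at 600 cells/well in Opti-MEM with 2% FBS, pin-dosed, and incubated 48 hrs at 37 °C, 5% CO2. Laser-scanning cytometry (488 nm) gave GFP/RFP total intensity ratio.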
Assay [4] can be described thus: qHTS Assay for Lipid Storage Modulators (AID 1519; calls by dose curve; as to activity change, negative = inhibition: % is scaled to controls: 0 for no effect and ±100 for the full control effect). Particulars: Drosophila S3 cells, BODIPY lipid droplet/cell ratio, laser cytometry, cells loaded with oleic acid. Summed up: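 Cells seeded at 5,000 per well were treated with compounds over a concentration series and loaded with oleic acid (400 uM, as added). Lipid droplet fluorescence (488 nm excitation, 500-530 nm channel) was read by laser-scanning cytometry and normalized to 20 uM Triacsin C.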
In general terms: Quantitative high-throughput screening tests each substance at several concentrations.

Assay [5] addresses alpha-glucosidase (Oryza sativa, rice) (UniProt Q653V4). Kind of assay: Counterscreen for Glucocerebrosidase Inhibitors: qHTS Assay for Rice alpha-Glucosidase at pH 5.0 (AID 997).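 Also: 0% = full activity with enzyme and -100% = basal without enzyme.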 The procedure, abridged:
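Endpoint fluorogenic assay at pH 5.0: compounds (0.7 nM to 77 uM) titrated against 4 nM rice enzyme and 400 uM 4-MU-alpha-glucoside for 20 min at room temperature; NaOH/glycine stop, read ex 365/em 440 nm, Hill-fitted AC50.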

A short description of assay [6]: Cell Viability - LYMP2-023 (AID 975).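 Also: cellular ATP measured by luciferase luminescence as viability proxy; plate controls were DMSO only for no effect and 92 µM tetraoctylammonium bromide control for full effect; nearly all actives have a fitted effect of over 55% in size.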 The procedure, abridged:
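In this qHTS, ATP-based luciferase luminescence (CellTiter-Glo) is quantified in human lymphoblastoid cells after 24 hr compound treatment at 37 C; tetraoctylammonium bromide serves as positive control. Concentration-response curves are Hill-fitted to give AC50.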

A short description of assay [7]: Cell Viability - LYMP2-025 (AID 976).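 Also: plate controls were DMSO only for no effect and tetraoctylammonium bromide control for full effect.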 The procedure, abridged:
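Luminescent ATP readout after 24 hr treatment of a human lymphoblastoid line (LYMP2-025, 2500 cells/well, 37 C). Reagent developed 30 min at room temperature; AC50 fitted with the Hill equation.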

The nature of assay [8]: Cell Viability - LYMP2-002 (AID 977).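 Also: compound exposure lasted 24 h at 37 °C; plate controls were DMSO only for no effect and 92 µM tetraoctylammonium bromide for full effect.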 The procedure, abridged: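 Human lymphoblastoid cells, 2500/well, complete medium; 5 h 37 C settle; compound 24 h 37 C; CellTiter-Glo, 30 min RT; luminescence. Decrease in ATP = cytotoxicity; AC50 via Hill equation.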
Assay [9] can be described thus: Cell Viability - LYMP2-006 (AID 978). Also: % is scaled to controls: 0 for no effect and ±100 for the full control effect; nearly all actives have a fitted effect of over 60% in size. The procedure, abridged: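 Human lymphoblastoid cells, 2500 per well, were preincubated 5 hr at 37 C, then exposed to compounds for 24 hr at 37 C in complete medium. Viability was read as intracellular ATP by CellTiter-Glo luminescence; AC50 from Hill-equation fits of qHTS concentration-response data.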
Assay [10] in a line: Cell Viability - LYMP2-007 (AID 979).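 Also: cells exposed to compound for 24 h before reading; 0% = DMSO only and the negative end = 92 µM tetraoctylammonium bromide; nearly all actives have a fitted effect of over 60% in size.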 The procedure, abridged: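 Measured via luciferase-based ATP quantitation: lymphoblastoid cells, 24 hr compound exposure at 37 C, AC50 from Hill fits.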
A short description of assay [11]: Cell Viability - LYMP2-008 (AID 980). Also: % is scaled to controls: 0 for no effect and ±100 for the full control effect; nearly all actives have a fitted effect of over 60% in size. Summed up: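 Measured: ATP-dependent luminescence, proportional to viable cell number, in human lymphoblastoid cells treated 24 hr with compound in complete culture medium. Values are AC50s from Hill-equation modelling of qHTS titrations.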
Assay [12] can be described thus: Cell Viability - LYMP2-010 (AID 981). Also: % is scaled to controls: 0 for no effect and ±100 for the full control effect; nearly all actives have a fitted effect of over 55% in size. Summed up: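 This 24 hr viability screen uses LYMP2-010 lymphoblastoid cells, quantifies ATP via luciferase luminescence, and derives AC50 from Hill fits of qHTS concentration-response data.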
Assay [13] can be described thus: Cell Viability - LYMP2-012 (AID 982).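 Also: cellular ATP by luciferase luminescence where a drop means cytotoxicity; cells exposed to compound for one day before reading; 0% = DMSO only and full loss = 92 µM tetraoctylammonium bromide; nearly all actives have a fitted effect of over 55% in size.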
Assay [14] in a line: Cell Viability - LYMP2-016 (AID 984). Also: % is scaled to controls: 0 for no effect and ±100 for the full control effect; nearly all actives have a fitted effect of over 55% in size. Summed up: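 Human lymphoblastoid cells (LYMP2-016), 2500/well in complete medium, preincubated 5 hr at 37 C, then compound-treated 24 hr at 37 C. Intracellular ATP read by CellTiter-Glo luminescence after 30 min at room temperature; AC50 from Hill-equation concentration-response fits.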
Assay [15] is described as follows: Cell Viability - LYMP2-018 (AID 985).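 Also: plate controls were DMSO only for no effect and tetraoctylammonium bromide at 92 µM for full effect; nearly all actives have a fitted effect of over 50% in size.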 Summed up: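 In this qHTS viability assay, cells are treated for 24 hr and cellular ATP is quantified by luciferase-based luminescence, with tetraoctylammonium bromide as positive control.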
Assay [16] is described as follows: Cell Viability - LYMP2-020 (AID 986). Summed up:
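Cells at 2500 per well receive a 24 hr compound exposure at 37 C. Viability is measured as ATP-dependent luciferase luminescence, with AC50 modeled from qHTS concentration-response curves.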

Assay [17] can be described thus: Cell Viability - LYMP2-024 (AID 988).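 Also: plate controls were DMSO only for no effect and 92 µM tetraoctylammonium bromide for full effect; nearly all actives have a fitted effect of over 60% in size.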 Summed up:
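Cells at 2500 per well received compound for 24 hr after a 5 hr settling period. Viability was scored by CellTiter-Glo luminescence, with AC50 from Hill fits.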

Assay [18] can be described thus: Cell Viability - LYMP2-026 (AID 989). Also: % is scaled to controls: 0 for no effect and ±100 for the full control effect; nearly all actives have a fitted effect of over 50% in size. Summed up:
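Acute toxicity screen in complete culture medium, with 24 hr compound exposure at 37 C. Viability read as cellular ATP via luciferase reaction, with tetraoctylammonium bromide (6.4pM to 92 uM) as positive control.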

A short description of assay [19]: Cell Viability - LYMP1-002 - Assay at 24 hr (AID 993). Also: % is scaled to controls: 0 for no effect and ±100 for the full control effect. The procedure, abridged: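 Viability was judged from intracellular ATP using a luciferase read-out, following a 24-hour compound incubation at 37 C of lymphoblastoid cells seeded at 2500 per well. Concentration-response data were fitted to the Hill equation for AC50.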
Assay [20] is described as follows: Cell Viability - LYMP1-002 - Assay at 40 hr (AID 994). Summed up:
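Concentration-dependent ATP loss after 40 hr treatment at 37 C defined toxicity; AC50 values were obtained by fitting the standard Hill equation.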

Where [21] appears, read: measured here: cell count channel max response.
[22] abbreviates: measured here: lipid channel max response.

Chain of Alpha-galactosidase A (Homo sapiens) (P06280 whole entry, looked up): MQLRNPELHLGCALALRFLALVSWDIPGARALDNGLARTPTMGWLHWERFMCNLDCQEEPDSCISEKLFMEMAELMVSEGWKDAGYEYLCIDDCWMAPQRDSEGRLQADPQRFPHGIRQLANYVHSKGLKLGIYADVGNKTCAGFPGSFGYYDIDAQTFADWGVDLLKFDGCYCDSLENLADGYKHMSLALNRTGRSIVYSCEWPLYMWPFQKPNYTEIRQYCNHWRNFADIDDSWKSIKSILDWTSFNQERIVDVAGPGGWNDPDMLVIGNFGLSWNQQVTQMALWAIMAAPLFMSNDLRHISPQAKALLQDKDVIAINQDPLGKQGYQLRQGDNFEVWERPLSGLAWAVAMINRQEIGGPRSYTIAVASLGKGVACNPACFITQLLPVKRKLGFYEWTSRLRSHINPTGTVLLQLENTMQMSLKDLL

For the molecule `NC(=O)COc1c(F)cc(SCCNS(=O)(=O)c2ccccc2)cc1F`, the result in [1], in [2] and in assay [3] was inactive. Further, in [4] (at 57.5 µM (top of the series)), the activity change, negative = inhibition is -2.33% (inactive). Also, the max response is 1.68% in assay [4] (setting [21]) and -0.0137% in [4] (setting [22]).
`CC(C)NP(=O)(NC(C)C)OP(=O)(NC(C)C)NC(C)C`: the call in assay [1], in [2] and in assay [3] was inactive. Besides, in assay [4] (at 57.5 µM (top of the series)), the activity change, negative = inhibition is 2% (inactive). Besides, the results for the max response in [4] (setting [21]) and in assay [4] (setting [22]) were -5.61% and -4.03%, respectively.
Turning to `NCCc1c[nH]c2ccc(C(N)=O)cc12`, the outcome in assay [1], in assay [5], in assay [2] and in assay [3] was inactive. Moreover, the activity change, negative = inhibition in assay [4] (at 57.5 µM (top of the series)) is -0.884% (inactive). The max response in assay [4] (setting [21]) turned out to be 2.92%; in [4] (setting [22]), 1.87%.
For the molecule `CCS(=O)(=O)Nc1cccc(C(=C2CCCCC2)c2cnc[nH]2)c1`, the molecule was called inactive in assay [1] and in assay [2]. Moreover, in assay [4] (at 57.5 µM (top of the series)), the activity change, negative = inhibition is 1.44% (inactive). Further, the max response in assay [4] (setting [21]) was 56.8%; in assay [4] (setting [22]), 58%.
With `C[C@@H]1O[C@H](C[N+](C)(C)C)CS1`, the call in assay [1], in [2] and in assay [3] was inactive.
Regarding `CC(=O)c1c(O)c(C)c(O)c(Cc2c(O)c3c(c(C(=O)/C=C/c4ccccc4)c2O)OC(C)(C)C=C3)c1O`, the activity change, negative = inhibition in assay [4] (at 57.5 µM (top of the series)) was 1.99% (inactive). Besides, the max response in assay [4] (setting [21]) turned out to be 24.5%; in assay [4] (setting [22]), 25.8%.
`NC(Cc1ccc(N(CCCl)CCCl)cc1)C(=O)O` (stereo not given): in assay [4] (at 57.5 µM (top of the series)), the activity change, negative = inhibition is 5.85% (inactive). In addition, the max response in assay [4] (setting [21]) was determined as 17.5%; in [4] (setting [22]), 28.4%.
For `Clc1cc(I)cc(Cl)c1NC1=NCCN1`, the molecule was called inactive in [1], in [2] and in assay [3].
As to `NC(CCCCCP(=O)(O)O)C(=O)O` (stereo not given), the activity change, negative = inhibition in assay [4] (at 57.5 µM (top of the series)) is 0.489% (inactive). Besides, the max response in [4] (setting [21]) is -0.44%; in assay [4] (setting [22]), -0.15%.
Regarding `O=CC=O`, the Potency result in assay [6], in assay [7], in assay [8], in assay [9], in assay [10] and in assay [11] was “inactive” each time. The Potency entry in assay [12], in assay [13], in [14], in assay [15], in assay [16] and in assay [17] was “inactive” throughout. Also, the Potency entry in [18], in assay [19] and in assay [20] was “inactive” throughout.
With `N#CC(C#N)=Cc1cc(O)c(O)c(O)c1`, the outcome in assay [1], in assay [2] and in assay [3] was inactive.
In the case of `CCC1(C)CC(=O)NC(=O)C1`, the activity change, negative = inhibition in assay [4] (at 25.7 µM (top of the series)) was -1.02% (inactive). Also, the max response was -7.91% in assay [4] (setting [21]) and -9.15% in assay [4] (setting [22]).
As for `CNC(=O)OCC[N+](C)(C)C`, the call in [1], in assay [2] and in assay [3] was inactive.
`CN1C2CCC1CC(OC(c1ccccc1)c1ccc(Cl)cc1)C2` (stereo not given): in [4] (at 57.5 µM (top of the series)), the activity change, negative = inhibition is 0.923% (inactive). In addition, the max response in assay [4] (setting [21]) is -27.9%; in assay [4] (setting [22]) it was -25.4%.
As for `Clc1ccc(Cl)cc1`, in assay [4] (at 57.5 µM (top of the series)), the activity change, negative = inhibition is 0.214% (inactive). The max response worked out at 8.86% in assay [4] (setting [21]) and 11.5% in [4] (setting [22]).
For the molecule `O=S1(=O)N(CCN2CC=C(c3c[nH]c4cc(F)ccc34)CC2)c2cccc3c2N1CCC3`, the molecule was classed as inactive in [1], in assay [2] and in assay [3].
In the case of `CN1CC[C@@]2(C)c3cc(O)ccc3N(C)C12` (stereo not given in full), the activity change, negative = inhibition in [4] (at 57.5 µM (top of the series)) was 0.587% (inactive). For the same molecule, the results for the max response in [4] (setting [21]) and in assay [4] (setting [22]) were -12.4% and -11.4%, respectively.
